The list is not random: actives were taken first. Their share in the collection is about 21%.
CHX counter – counter-screen hit for Shiga toxin inhibitors, cycloheximide; cell reporter, cycloheximide protein synthesis inhibition counterscreen; max response, %; actives 12% (n = 300,000); in the data active means max response mostly above about 13%, no sharp cut-off; inactive means mostly below about 14%; further: read at 38.3 µM for the half of the compounds with a filed dose; 0% is about no effect
Shiga inhibitor – Shiga toxin inhibition; Vero cells, Shiga toxin protein synthesis inhibition reporter; inhibition, % at 38.7 µM; actives 9.2% (n = 290,000); AID 2315; in the data active means inhibition mostly above about 28%, no sharp cut-off; inactive means mostly below about 43%; further: 0% is about no effect
HCV inhibitor – HCV inhibition; AID 651820; Huh7.5.1 HCVcc-Cre infection, luciferase reporter, 44 h; actives 3.4% (n = 340,000); Potency, µM (highest dose often 41.8 µM), without a hit: at the top dose activity change, negative = inhibition, most hits filed as inhibitors; further: potency means the concentration at half of the fitted maximal effect; on the % scale 0 is the no-effect control and ±100 the full control effect
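1,000 cells/well; 4 h culture; + compound; + HCVcc-Cre (~0.5 moi); 44 h; luciferase substrate, RT 15 min; read 15 sec.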
HCMV antiviral – inhibitors of human cytomegalovirus | actives 4.5% (n = 410,000) | activity change, negative = inhibition, % at 57.5 µM | HFF cells, HCMV-luciferase reporter, 72 h; hits give low values | AID 1259415; in the data active means activity change below about -60%; inconclusive means no clear call, values can overlap the other calls; inactive means above about -39%; further: on the % scale 0 is the no-effect control and ±100 the full control effect
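Human foreskin fibroblasts infected with luciferase-reporter HCMV at MOI 1 PFU/cell, compounds at two doses. Luciferase measured 72 h post infection; normalized to buffer-only basal and Salinomycin (10uM) controls.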
Pf growth 48h – inhibits P. falciparum growth in the first generation, 48 h | P. falciparum luciferase growth in erythrocytes, 48 h | Potency, µM (titrated, usually from 28.7 µM), for the others: at the highest dose activity change, negative = inhibition, actives largely listed as inhibitors | actives 5.9% (n = 310,000) | AID 504832; further: potency means the concentration at half of the fitted maximal effect; on the % scale 0 is the no-effect control and ±100 the full control effect
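Luciferase-expressing parasites in RBCs, 2% Hct / 0.1% parasitemia final; RPMI 1640 + 0.5% Albumax; 37 C, 5% CO2, one generation; luminescence read-out, lower signal = inhibition.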
Pf growth 96h – P. falciparum growth inhibition at 96 hour, primary screen for plastid delayed-death inhibitors | P. falciparum luciferase reporter growth, 96 h | Potency, µM (titrated, usually from 28.7 µM), inactives show at the highest dose activity change, negative = inhibition, actives largely listed as inhibitors | actives 6.9% (n = 320,000); further: potency means the concentration at half of the fitted maximal effect; on the % scale 0 is the no-effect control and ±100 the full control effect
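Parasite growth measured via integrated firefly luciferase reporter in P. falciparum. Infected erythrocytes at 2% hematocrit, 0.05% parasitemia final were treated 96 hours at 37 C under 5% CO2, and luminescence was read.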
Starred values were filed as active, the others as inactive; ? = inconclusive; . = not tested or not shown; + = active, no number. Unless noted, the call rests on the fitted dose curve; in most records, active means well fitted inhibition curve with a large enough effect; inconclusive means small, poorly fitted or top-dose-only effect, or another doubt; inactive means no such curve, though single readings can be large or run the other way.

SMILES	CHX counter	Shiga inhibitor	HCV inhibitor	HCMV antiviral	Pf growth 48h	Pf growth 96h
C[C@H](CO)N1C[C@H](C)[C@@H](CN(C)S(=O)(=O)c2ccccc2)OCc2cnnn2CCCC1=O	.	.	.	40	.	.
Cc1cccc(NC(=O)C2CCCN(c3nnc(-n4c(C)ccc4C)s3)C2)c1C (centres undefined)	.	.	.	-6	.	.
CCCCOc1cccc(C(=O)Nc2ccc(NC(=O)c3ccco3)cc2)c1	-2	-18	5%	-78*	13%	195%
COc1ccc(NC(=O)NS(=O)(=O)c2ccc(C)cc2)cc1OC	.	.	6%	-20	.	.
CC(C)(C)NC(=O)NC(=O)COc1ccccc1C#N	66*	+	-2%	105	144%	85%
O=C1/C(=C\c2cccs2)Sc2ccc3ccccc3c21	48*	84*	?	32	105%	12%
CCCOc1ccc(/C(O)=C2/C(=O)C(=O)N(CCCn3ccnc3)C2c2cccnc2)cc1 (centres undefined)	-3	-5	11%	21	-21%	3%
CCOC(=O)c1cnc2ccc(C)cc2c1Sc1ccc(F)cc1	43*	67*	?	-32	?	?
CCc1ccc(NC(=O)COC(=O)c2ccc(Cl)c(S(=O)(=O)N3CCCCCC3)c2)cc1	-3	-4	8%	13	11%	25%
Cc1ccc2c(c1)COc1c3ccc(C(=O)N4CCOCC4)cc3nn1-2	55*	96*	-13%	128	101%	97%
COCCn1c(CCC(=O)Nc2ccc(OC)c(OC)c2)nc2cccnc21	.	.	.	1	.	.
COC(=O)N/N=C/c1ccc(OC(=O)/C=C/c2ccco2)cc1	12	30	1%	-34	11%	15%
O=C(c1cc2ccccc2oc1=O)N(Cc1ccco1)C1CCS(=O)(=O)C1 (centres undefined)	29*	35	19%	28	7%	9%
O=C(COC(=O)Cc1ccc(S(=O)(=O)N2CCOCC2)s1)Nc1ccccc1	.	.	-1%	-21	.	.
COc1ccc(NC(=O)CCSc2ccc(C)cc2)cc1	1	1	3%	-30	2%	?
CN(C)CC/C=C1/c2ccccc2Sc2c(O)cc(Cl)cc21	-4	20	?	-22	?	0.83µM*
O=C(OCc1ccc([N+](=O)[O-])cc1)c1cc(S(=O)(=O)N2CCCCC2)ccc1N1CCOCC1	.	.	?	?	?	10µM*
CCCCN(C1CCS(=O)(=O)C1)S(=O)(=O)c1ccc(OC)c(OC)c1 (centres undefined)	.	.	-21%	-4	19%	10%
Cc1nc2ccc(C(=O)OCc3nnc(-c4ccccc4)o3)cc2nc1C	10*	-9	14%	-1	15%	13µM*
COc1ccc(NC2C(c3ccc(OC)cc3)=Nc3ccccc3-n3nnnc32)cc1 (centres undefined)	.	.	.	-3	.	.
COc1cc(OC)c2c(=O)c(OC)c(-c3ccc(OC)c(OC)c3)oc2c1	10	10	1.1µM*	.	32%	?
CCN(CC(=O)NC(=O)Nc1ccccc1F)Cc1ccccc1	.	.	20%	-7	11%	0%
COc1ccccc1C(=O)C1CCCN(C(=O)CCC(=O)c2ccccc2)C1 (centres undefined)	12*	22	-2%	48	4%	?
COc1ccccc1C(CNC(=O)CNC(=O)c1ccc(C)c(C)c1)N1CCCC1 (centres undefined)	.	.	-16%	-7	-28%	?
CC(NC(=O)c1ccc(Br)o1)C1CCCO1 (centres undefined)	-3	8	12%	-12	1%	53%
SMILES	CHX counter	Shiga inhibitor	HCV inhibitor	HCMV antiviral	Pf growth 48h	Pf growth 96h
O=C(COc1ccc2c3c(c(=O)oc2c1)CCC3)NC(Cc1ccc(Cl)cc1)C(=O)O (centres undefined)	-1	-1	-49%	-3	?	5%
Cc1c(C(=O)NCc2ccc(F)cc2)oc2ccc(S(=O)(=O)N3CCOCC3)cc12	-2	2	?	?	?	18%
CC(=O)c1cccc(OCc2cc(C(=O)N(C)Cc3nccs3)no2)c1	.	.	.	-10	.	.
CN1CCN(C(=S)c2ccc(Br)cc2)CC1	0	7	2%	6	-3%	?
CCCOc1ccccc1C(=O)N1CCCCC1CCN1CCCCC1 (centres undefined)	-4	-3	.	-70*	.	.
COC(=O)COc1ccc2c(-c3ccc(OC)cc3)cc(=O)oc2c1	-2	-12	13%	-16	34%	.
Oc1cccc(C(O)CNCc2ccc(-c3ccccc3)cc2)c1 (centres undefined)	-3	-6	?	-62*	-28%	5%
COc1ccc(NC(=O)c2cc(-c3ccc(C)o3)nc3ccccc23)cc1OC	38*	80*	?	79	-69%	.
N#C/C(=C\c1ccc[nH]1)C(=O)NCC1CCCO1 (centres undefined)	25*	38	20%	-1	92%	99%
CCOC(=O)c1sc(Nc2cccc(Cl)c2)nc1C	51*	70*	?	10	97%	0%
COc1cc(OC)c(C2CC(=O)Nc3ccc4ccccc4c32)cc1OC (centres undefined)	.	.	.	25	.	.
Cc1cccc(N2CCN(S(=O)(=O)c3c(C(=O)N4CCCCC4)c(C)n(C)c3C)CC2)c1C	-8	-8	4%	-39	?	-17%
CCOC(=O)C1CCN(CC(=O)Nc2c(C(=O)OC)[nH]c3ccc(Cl)cc23)CC1	-3	-11	10µM*	60	13µM*	?
CC(=O)Nc1ccc(S(=O)(=O)N2CCN(c3ncccn3)CC2)cc1	0	.	-12%	9	?	0%
COc1ccc(-c2nnc(Nc3nc4c(OC)cccc4s3)o2)c(OC)c1	18*	43*	6.3µM*	.	10µM*	-37%
COc1cccc(CN2CC(C(=O)N(C)Cc3nc4ccc(F)cc4[nH]3)CCC2=O)c1 (centres undefined)	-2	-2	5%	-30	0%	-17%
CC(=O)Nc1ccc(C(=O)NCCCOC(C)C)cc1	1	4	11%	?	-1%	57%
Cc1cc(C)c(-c2cc(C(F)(F)F)no2)c(=O)[nH]1	-2	-4	8%	-16	13%	12µM*
COC(=O)c1sc2ccccc2c1N	32*	60*	?	24	94%	?
CCSc1nnc(-c2ccccc2NC(=O)CC)c(=O)[nH]1	-4	-10	5%	-29	-18%	4.7µM*
O=C(Nc1nc2ccccc2s1)c1cccc(N2C(=O)CCC2=O)c1	-4	-18	14%	43	6%	-15%
O=C(Nc1ccc(S(=O)(=O)Nc2ccccc2)cc1)C1COc2ccccc2O1 (centres undefined)	2	12	?	?	?	0.47µM*
CCOC(=O)c1cc(CC)sc1NC(=O)CC1Sc2ccc(C(F)(F)F)cc2NC1=O (centres undefined)	-2	14	23%	-8	-9%	1%

Screening data (PubChem BioAssay)
